# Screens: PubChem, Broad Institute
# The sample as a whole holds a higher share of hits than the screen did.
# miR122 inh – miR-122 suppressors via Renilla sensor increase, primary screen, cell-based, Huh7 psiCHECK-miR122, Renilla luciferase, single point. 48 h. activation, % at 12.5 µM. actives 0.14% (n = 340,000);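 active means mean activation of 30% or more, with every replicate also reaching 30%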;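 further: higher luciferase signal means stronger suppression of miR-122 activity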
# Hits are given with their value; – = inactive.
SMILES,miR122 inh
COc1cccc(C(=O)Nc2ccc(C(=O)O)cc2)c1,–
C[C@@H]1CN([C@@H](C)CO)S(=O)(=O)c2ccc(C#Cc3cccnc3)cc2O[C@H]1CN(C)CC1CCOCC1,–
O=C(Nc1ccc(Cn2cccn2)cc1)c1ccc(COc2ccccc2Br)cc1,31
CO[C@@H]1CN(C)C(=O)c2ccc(NS(=O)(=O)c3ccc(C)cc3)cc2OC[C@H](C)N(C)C[C@@H]1C,–
C[C@H](CO)N1C[C@H](C)[C@H](CN(C)S(C)(=O)=O)Oc2ncc(-c3cccc(F)c3)cc2C1=O,–
C[C@H]1CN([C@@H](C)CO)S(=O)(=O)c2ccc(-c3cncnc3)cc2O[C@H]1CN(C)Cc1ccccc1,–
CCCC(NS(=O)(=O)c1ccc(Br)cc1)C(=O)O (stereo not drawn),36
CCCNC(=O)N(C)C[C@@H]1Oc2ncc(C#CCC(C)C)cc2C(=O)N([C@H](C)CO)C[C@H]1C,–
COCC#Cc1ccc2c(c1)O[C@H](CN(C)C(=O)C1CCOCC1)[C@@H](C)CN([C@H](C)CO)S2(=O)=O,–
CCCc1ccc(S(=O)(=O)NCCc2ccncc2)cc1,36.1
C[C@@H]1CN([C@@H](C)CO)S(=O)(=O)c2ccc(C#CCN(C)C)cc2O[C@@H]1CN(C)C(=O)CN(C)C,–
C[C@@H]1CN([C@@H](C)CO)S(=O)(=O)c2ccc(/C=C/c3ccccc3)cc2O[C@H]1CN(C)C(=O)Nc1cccc(F)c1,–
C[C@H](CO)N1C[C@H](C)[C@@H](CN(C)C(=O)c2cccnc2)Oc2ncc(/C=C/c3ccccc3)cc2C1=O,–
CCCNC(=O)N(C)C[C@H]1Oc2ncc(C#CCC(C)C)cc2C(=O)N([C@@H](C)CO)C[C@H]1C,–
C[C@H](CO)N1C[C@H](C)[C@H](CN(C)C(=O)Nc2ccccc2)Oc2ncc(-c3ccccc3)cc2C1=O,–
C[C@@H]1CN([C@@H](C)CO)C(=O)c2cc(C#Cc3ccccn3)cnc2O[C@@H]1CN(C)C(=O)CCN1CCCCC1,–
CO[C@H]1CN(C)C(=O)c2ccc(NC(=O)Nc3ccc(F)cc3)cc2OC[C@@H](C)NC[C@@H]1C,–
Cn1ncc2c(O/N=C(\N)c3ccc(C(F)(F)F)cc3)ncnc21,33.1
CCCNC(=O)N(C)C[C@H]1Oc2ncc(C#Cc3ccccc3F)cc2C(=O)N([C@@H](C)CO)C[C@@H]1C,–
Cc1ccccc1-c1ccc([C@@H]2[C@@H](CO)N3CCCCN(C(=O)Nc4ccc(F)cc4)C[C@@H]23)cc1,31
CCC(=O)Nc1ccc2c(c1)OC[C@@H](C)N(C(=O)c1ccccc1F)C[C@H](C)[C@@H](OC)CN(C)C2=O,–
CC(OC(=O)c1cccc(S(=O)(=O)Nc2cccc(C(F)(F)F)c2)c1)C(=O)Nc1ccc2c(c1)OCCO2 (stereo not drawn),–
COc1ccc(NC(=O)Nc2ccc3c(c2)C(=O)N([C@@H](C)CO)C[C@H](C)[C@H](CN(C)Cc2ccc(C(F)(F)F)cc2)O3)cc1,–
CNC[C@H]1Oc2cc(C#C[C@H](C)O)ccc2S(=O)(=O)N([C@H](C)CO)C[C@@H]1C,–
CC(C)C#Cc1ccc2c(c1)O[C@@H](CN(C)Cc1ccccn1)[C@H](C)CN([C@@H](C)CO)S2(=O)=O,–
SMILES,miR122 inh
C[C@@H]1CN([C@H](C)CO)C(=O)c2cc(-c3cncnc3)cnc2O[C@H]1CN(C)Cc1ccccc1,–
COCC(=O)N1[C@@H](CO)[C@@H]2c3ccccc3N(C(=O)c3cccnc3)C[C@@H]21,41.7
C[C@H](O)C#Cc1cnc2c(c1)C(=O)N([C@@H](C)CO)C[C@@H](C)[C@@H](CN(C)C(=O)CN(C)C)O2,–
Cc1nn(C)cc1NC(=O)C[C@@H]1CC[C@H]2[C@@H](COc3ccc(NC(=O)Nc4cccc(Cl)c4)cc3C(=O)N2C)O1,47.8
C[C@H](CO)N1C[C@H](C)[C@@H](CN(C)S(C)(=O)=O)Oc2cc(C#Cc3ccccc3)ccc2S1(=O)=O,–
COc1cccc(-n2nnnc2S(C)(=O)=O)c1,48.4
Cc1ccc(C(=O)C2=C(O)C(=O)N(CCCN3CCOCC3)C23C(=O)N(C)c2ccccc23)o1 (stereo not drawn),31.8
C[C@H](CO)N1C[C@H](C)[C@@H](CN(C)C(=O)c2ccncc2)Oc2cc(C#C[C@@H](C)O)ccc2S1(=O)=O,–
CN1C(=O)c2cc(NC(=O)c3cccc(C(F)(F)F)c3)ccc2OC[C@H]2O[C@H](CC(=O)NCCN3CCCC3)CC[C@H]21,65
C/C=C/c1cnc2c(c1)C(=O)N([C@@H](C)CO)C[C@H](C)[C@H](CN(C)C(=O)c1cccnc1)O2,–
COc1cccc(NS(=O)(=O)c2ccc(Br)s2)c1,–
CO[C@@H]1CN(C)C(=O)c2cc(NC(C)=O)ccc2OC[C@@H](C)N(C(=O)c2ccccc2)C[C@H]1C,–
C[C@@H]1CN([C@H](C)CO)S(=O)(=O)c2ccc(C#CC3(O)CCCC3)cc2O[C@@H]1CN(C)C(=O)Nc1ccc(F)cc1,–
C[C@H](CO)N1C[C@H](C)[C@@H](CN(C)C)Oc2cc(C#C[C@@H](C)O)ccc2S1(=O)=O,–
COc1cccc(-c2ccc3c(c2)O[C@H](CN(C)C(C)=O)[C@@H](C)CN([C@H](C)CO)S3(=O)=O)c1,–
Cc1cc(C(F)F)n2ncc(C(=O)NCCc3ccccc3Cl)c2n1,33.3
C[C@@H]1CN([C@H](C)CO)C(=O)c2cc(-c3cccnc3)cnc2O[C@H]1CN(C)C(=O)Nc1ccc(F)cc1,–
C[C@@H]1CN([C@H](C)CO)C(=O)c2cc(-c3ccccc3F)cnc2O[C@H]1CN(C)C(=O)C1CCCCC1,–
CCC(=O)N(C)C[C@H]1Oc2ncc(C#C[C@H](C)O)cc2C(=O)N([C@H](C)CO)C[C@H]1C,–
C[C@@H]1CN([C@@H](C)CO)C(=O)c2cc(-c3ccc(F)cc3)cnc2O[C@H]1CN(C)C(=O)c1ccccn1,–
COCC#Cc1cnc2c(c1)C(=O)N([C@@H](C)CO)C[C@H](C)[C@H](CN(C)C(=O)Nc1ccc(OC)cc1)O2,–
CCCNC(=O)N(C)C[C@@H]1Oc2ncc(C#C[C@@H](C)O)cc2C(=O)N([C@H](C)CO)C[C@H]1C,–
C[C@H](CO)N1C[C@H](C)[C@@H](CN(C)Cc2ccc(C(F)(F)F)cc2)Oc2c(NC(=O)c3cnccn3)cccc2C1=O,–
C[C@H](CO)N1C[C@H](C)[C@H](CN(C)CC2CCOCC2)Oc2ncc(C#Cc3ccc(F)cc3)cc2C1=O,–
Cc1ccc(C)c(S(=O)(=O)NCCCc2ccccc2)c1,–
SMILES,miR122 inh
CCC(=O)N(C)C[C@H]1Oc2ncc(C#C[C@@H](C)O)cc2C(=O)N([C@H](C)CO)C[C@@H]1C,–
CCCNC(=O)N(C)C[C@@H]1Oc2ncc(C#C[C@@H](C)O)cc2C(=O)N([C@H](C)CO)C[C@@H]1C,–
C[C@@H]1CN([C@H](C)CO)C(=O)c2cc(C#C[C@@H](C)O)cnc2O[C@H]1CN(C)C(=O)CN(C)C,–
CNC[C@@H]1Oc2cc(C#C[C@@H](C)O)ccc2S(=O)(=O)N([C@H](C)CO)C[C@H]1C,–
Cc1c(Cl)sn(-c2ccc(Cl)cc2)c1=O,70
COc1ccc(NC(=O)N(C)C[C@@H]2Oc3ncc(C#Cc4ccc(OC)c(OC)c4)cc3C(=O)N([C@H](C)CO)C[C@@H]2C)cc1,–
Cc1ccc(-c2cnc3c(c2)C(=O)N([C@@H](C)CO)C[C@H](C)[C@H](CN(C)C(=O)Cc2cccnc2)O3)cc1,–
Cc1ccc(-c2ccc3c(c2)O[C@H](CN(C)C(=O)CC2CC2)[C@H](C)CN([C@H](C)CO)S3(=O)=O)cc1,40
